Rows were chosen to be rich in hits. Some 11% of all compounds tested hit in one or more screens of this group.
PI5P4Ka inh – PI5P4K alpha (human) kinase inhibition. P48426. PI5P4Kalpha enzyme, ADP-Glo luminescence, 60 min; stronger effect = lower value. max response, %. 330,000 compounds, 1.2% hits. AID 652105; active means max response of -50% or lower; inconclusive means between -30% and -50%; inactive means -30% or higher; further: value at the top dose of about 77 µM
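Single end-point luminescence (ADP-Glo) quantified ADP from PI5P4Kalpha turnover; ATP 5 microM final, 1 h at RT, 0.1% CHAPS and 0.28 mM EGTA in HEPES pH 7.4.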
HP1b binding inh – blocks HP1-beta chromodomain binding to methylated histone tails | 390,000 compounds, 0.56% hits | Potency, µM (highest dose often 114 µM), usual class: inhibitors | P83916 | AlphaScreen HP1-beta / biotin-H3K9me3 peptide binding; further: nearly all actives have a fitted effect of over 70% in size
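HP1-beta protein (50 nM final) preincubated 30 min at room temperature with biotinylated H3(1-18)K9me3 peptide (50 nM) in PBS pH 7.4, 0.01% Tween-20, then compound added for 30 min. AlphaScreen streptavidin donor/nickel chelate acceptor beads (10 ug/mL final), 30 min dark, luminescence read.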
BAZ2B block – BAZ2B (human) inhibition; Q9UIF8; AlphaScreen BAZ2B-H3K14Ac peptide displacement; Potency, µM (highest dose often 114 µM), usual class: inhibitors; 360,000 compounds, 4.4% hits; further: nearly all actives have a fitted effect of over 60% in size
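BAZ2B (50 nM) with biotin-H3(5-23)K14Ac peptide (50 nM) in PBS pH 7.4, 0.01% Tween-20, preformed 30 min, then compound 30 min at room temperature; top concentration 110uM. AlphaScreen streptavidin donor/nickel chelate acceptor beads (10 ug/mL final), 20 min dark, signal read.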
JMJD2A Tudor inh – inhibitors of human JMJD2A Tudor domain | O75164 | AlphaScreen JMJD2A-Tudor / H3K4me3 peptide binding | Potency, µM (series often up to 114 µM), actives largely listed as inhibitors | 390,000 compounds, 4.4% hits | AID 504339; further: nearly all actives have a fitted effect of over 50% in size
G9a block – inhibitors of human histone lysine methyltransferase G9a. Q96KQ7. AID 504332. 350,000 compounds, 8.8% hits. G9a H3K9 monomethylation, AlphaScreen, 2 h. Potency, µM (doses to about 102 µM), actives largely listed as inhibitors; further: nearly all actives have a fitted effect of over 75% in size
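AlphaScreen detection with an anti-monomethyl H3K9 antibody quantified product after a 2 h room-temperature reaction containing 500 nM biotinylated H3K9 peptide, 20 µM SAM and 20 nM enzyme, which had been preincubated 15 min with compound.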
L3MBTL1 inh – inhibitors of human L3MBTL1; AlphaScreen L3MBTL1–H3K9me1 peptide binding; 230,000 compounds, 0.66% hits; AID 485360; Potency, µM (titrated, usually from 57.1 µM), usual class: inhibitors; further: nearly all actives have a fitted effect of over 60% in size
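L3MBTL1 (50 nM) pre-complexed 30 min with biotinylated H3(1-15)K9me1 peptide (75 nM), then compounds added for 30 min at room temperature; AlphaScreen streptavidin donor/nickel chelate acceptor beads (10 ug/mL final) read after 30 min dark incubation.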
Of the large screens only hits and unclear results are named; the others gave an inactive call; ! = not active in a repeat. Unless noted, the call rests on the fitted dose curve; in most records, active means well fitted inhibition curve with a large enough effect; inconclusive means small, poorly fitted or top-dose-only effect; inactive means no such curve, though single readings can be large or run the other way.

CNc1cc(CSC)nc(SCc2ccc(Cl)c(Cl)c2)n1	G9a block 32µM (no result: PI5P4Ka inh)
CC1CCN(C(=O)Cn2ncc3c4ccccc4n(Cc4ccc(Cl)cc4)c3c2=O)CC1	none (no result: PI5P4Ka inh, L3MBTL1 inh)
COc1ccc(C(=O)CCC(=O)Nc2ccc(N3CCCCC3)cc2)cc1OC	HP1b binding inh inconclusive, BAZ2B block 35.5µM, JMJD2A Tudor inh inconclusive, G9a block 44.7µM (no result: L3MBTL1 inh)
O=[N+]([O-])c1cccc2c3c([nH]c12)CCCC3	HP1b binding inh inconclusive, BAZ2B block inconclusive, G9a block 8.9µM
CCOC(=O)c1cccc(OCC(O)CNCCOc2ccccc2F)c1 (stereo not given)	HP1b binding inh 71µM, BAZ2B block inconclusive, JMJD2A Tudor inh 18µM, G9a block 50µM (no result: L3MBTL1 inh)
Cc1ccc(/C=C2\C(=O)Nc3ccccc32)o1	PI5P4Ka inh inconclusive, HP1b binding inh 44.7µM, BAZ2B block 39.8µM, JMJD2A Tudor inh 44.7µM, G9a block 8.91µM
O=C1CN(C(=O)c2ccc(S(=O)(=O)N3CCCCC3)cc2)C(c2ccc(F)cc2)c2cc(F)ccc2N1 (stereo not given)	none (no result: PI5P4Ka inh, L3MBTL1 inh)
COc1ccc(-c2csc(Nc3ccc(S(N)(=O)=O)cc3)n2)cc1	PI5P4Ka inh inconclusive, BAZ2B block 50.1µM (no result: L3MBTL1 inh)
CCn1c(=O)c2cc(C(=O)N3CCN(c4cccc(OC)c4)CC3)sc2c2ccccc21	none (no result: PI5P4Ka inh, L3MBTL1 inh)
CCN1CCN(CC(O)COc2ccc(Cl)cc2)CC1 (stereo not given)	BAZ2B block inconclusive, JMJD2A Tudor inh inconclusive (no result: L3MBTL1 inh)
Oc1c(Cl)cc(Cl)cc1/C=N/NC(=S)NC1CC2C=CC1C2 (stereo not given)	PI5P4Ka inh -61, BAZ2B block 7.9µM, JMJD2A Tudor inh 50µM, L3MBTL1 inh 32µM
Cc1ccc(C(C)C)c(OCCN)c1	G9a block inconclusive (no result: PI5P4Ka inh)
COc1ccc(NC(=O)CSc2nc(-c3cccs3)cc(C(F)(F)F)n2)c(OC)c1	none (no result: PI5P4Ka inh, L3MBTL1 inh)
CCOc1ccc(N2CC(C(=O)Nc3ccc(S(=O)(=O)N4CCCCC4)cc3)CC2=O)cc1 (stereo not given)	G9a block 40µM
CCOC(=O)C(C)NC(=O)c1c(C)oc2ncn(CC(C)C)c(=O)c12 (stereo not given)	none (no result: PI5P4Ka inh, L3MBTL1 inh)
COc1ccc(OCC(=O)NC(Cc2c[nH]c3ccccc23)C(=O)O)cc1 (stereo not given)	none (no result: PI5P4Ka inh, L3MBTL1 inh)
C=CCn1c(CCC(O)COCCCCC)n[nH]c1=S (stereo not given)	JMJD2A Tudor inh 20µM, G9a block 28.2µM
O=C1CN(C(=O)COC(=O)/C=C/c2ccc(OC(F)F)cc2)c2ccccc2N1	none
CCOC(=O)C1CCN(C(c2ccccn2)c2c(C)[nH]c3ccccc23)CC1 (stereo not given)	HP1b binding inh inconclusive, JMJD2A Tudor inh inconclusive, G9a block 1.4µM (no result: L3MBTL1 inh)
COc1ccccc1C1C(C(=O)c2cc3ccccc3o2)=C(O)C(=O)N1c1cc(C)on1 (stereo not given)	G9a block 50µM (no result: L3MBTL1 inh)
Nc1nc(Nc2cccc(F)c2)nc(NCCO)c1[N+](=O)[O-]	PI5P4Ka inh -63 (no result: G9a block)
CC1=C(C(=O)Nc2ccc(C)cc2C)C(c2ccc(O)cc2)n2nc(SCC(=O)c3ccc(C)cc3)nc2N1 (stereo not given)	none (no result: PI5P4Ka inh, L3MBTL1 inh)
CCOC(=O)c1sc(=S)[nH]c1C	HP1b binding inh inconclusive, JMJD2A Tudor inh 14µM (no result: BAZ2B block, G9a block, L3MBTL1 inh)
CSc1ccc(-c2nc3cccc(C)n3c2Nc2ccc(Cl)cc2)cc1	JMJD2A Tudor inh inconclusive, G9a block inconclusive (no result: PI5P4Ka inh, L3MBTL1 inh)
Cc1oc2cc3oc(=O)c(CCC(=O)NCCc4ccccc4F)c(C)c3cc2c1C	none (no result: PI5P4Ka inh, L3MBTL1 inh)
COc1ccc(-c2nc(C)c(CCNC(=O)c3cc(OC)c(OC)c(OC)c3)s2)cc1OC	none (no result: PI5P4Ka inh, L3MBTL1 inh)
CCOc1ccc(NC(=O)CSc2cn[nH]n2)cc1	none
COc1ccc(/C=C2/SC(c3ccc(C)cc3)=NC2=O)cc1OC	HP1b binding inh inconclusive, JMJD2A Tudor inh 50µM, G9a block 2.8µM
COc1ccc(S(=O)(=O)c2cc3cc(OC)ccc3oc2=O)cc1	none (no result: PI5P4Ka inh, L3MBTL1 inh)
Cc1cc(=O)oc2c(O)c(O)ccc12	JMJD2A Tudor inh 10µM (no result: BAZ2B block, G9a block, L3MBTL1 inh)
O=C(c1ccc(CSc2nc3ccncc3n2Cc2ccccc2F)cc1)N1CCCCC1	none (no result: PI5P4Ka inh, L3MBTL1 inh)
Cc1c(NC(=O)c2ccco2)cccc1-c1nc2cccnc2s1	PI5P4Ka inh inconclusive, JMJD2A Tudor inh inconclusive, G9a block 14µM
COc1ccc(CN2CCNC(=O)C2CC(=O)NCC2CCOCC2)c(F)c1 (stereo not given)	G9a block 79.4µM (no result: L3MBTL1 inh)

Assay outcomes (PubChem BioAssay)
